Compounds with a hit are over-represented: about 21% of the library has one in this group of screens.
HCMV antiviral – human cytomegalovirus inhibition. HFF cells, HCMV-luciferase reporter, 72 h; active compounds read low. activity change, negative = inhibition, % at 57.5 µM. 4.5% of 410,000 active; in the data active = activity change below about -60%; inconclusive = no clear call, values can overlap the other calls; inactive = above about -39%
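Two-dose cell screen: HFF monolayers treated with compounds and infected with luciferase-expressing HCMV at 1 PFU/cell, 72 h at 37C, then lysed for luciferase measurement.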
Shiga toxin inh – inhibitors of Shiga toxin in Vero cells. Vero cells, Shiga toxin protein synthesis inhibition reporter. inhibition, % at 38.7 µM. 9.2% of 290,000 active. AID 2315; in the data active = inhibition mostly above about 28%, no sharp cut-off; inactive = mostly below about 43%
Pf growth 48h – P. falciparum growth inhibition at 48 hours (one generation). P. falciparum luciferase growth in erythrocytes, 48 h. Potency, µM (series often up to 28.7 µM), actives largely listed as inhibitors. 5.9% of 310,000 active. AID 504832
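First compound was added to culture medium, then infected red cells at 0.1% parasitemia and 2% hematocrit (final). After incubation at 37 C under 5% CO2, luciferase detection reagent was dispensed and light output recorded.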
Pf growth 96h – P. falciparum growth inhibition at 96 hour, primary screen for plastid delayed-death inhibitors; Potency, µM (highest dose often 28.7 µM), usual class: inhibitors; P. falciparum luciferase reporter growth, 96 h; 6.9% of 320,000 active
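P. falciparum expressing integrated firefly luciferase grown in erythrocytes (2% hematocrit, 0.05% parasitemia final) with compounds for 96 hours at 37 C, 5% CO2. Growth inhibition read as loss of luminescence after adding luciferase detection reagent.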
HCV inhibitor – HCV inhibition; Huh7.5.1 HCVcc-Cre infection, luciferase reporter, 44 h; Potency, µM (series often up to 41.8 µM), hits mostly inhibitors; 3.4% of 340,000 active; AID 651820
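After 44 h co-culture of compound, cells and HCVcc-Cre (~0.5 moi), substrate is added for 15 min at room temperature and luciferase measured over 15 sec. Cells were seeded at 1,000/well and pre-cultured 4 h.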
CHX counter – counter-screen hit for Shiga toxin inhibitors, cycloheximide | cell reporter, cycloheximide protein synthesis inhibition counterscreen | max response, % | 12% of 300,000 active | AID 2314; in the data active = max response mostly above about 13%, no sharp cut-off; inactive = mostly below about 14%; note: read at 38.3 µM for the half of the compounds with a filed dose
Each line names hits and unclear results; the compound was inactive in the other large screens. Unless noted, calls come from the whole dose curve; as a rule, active = well fitted inhibition curve with a large enough effect; inconclusive = small, poorly fitted or top-dose-only effect, or another doubt; inactive = no such curve, though single readings can be large or run the other way.

O=S(=O)(Nc1cc(Sc2cccc3cccnc23)c(O)c2ccccc12)c1ccc(F)cc1	HCMV antiviral -100, Shiga toxin inh active, Pf growth 48h 2.6µM, HCV inhibitor 11µM, CHX counter 24
COc1ccccc1C(=O)/C=C/c1ccc(N2CCCCC2)c([N+](=O)[O-])c1	HCMV antiviral -80, Shiga toxin inh 99, Pf growth 48h inconclusive, Pf growth 96h 7.4µM, HCV inhibitor 11µM, CHX counter 62
NS(=O)(=O)OCCCCCc1ccccc1	CHX counter 14
CCN(CC)S(=O)(=O)c1cccc(C(=O)NCCCn2ccnc2)c1	none
O=C(O/N=C\c1ccc(N2CCCCC2)c([N+](=O)[O-])c1)c1ccc(Cl)cc1Cl	none
COCCn1ccc2c(OCC(=O)Nc3ccccc3OC)cccc2c1=O	Pf growth 48h inconclusive, Pf growth 96h inconclusive, HCV inhibitor inconclusive (no result: Shiga toxin inh, CHX counter)
Cc1cccn2c(=O)c3cc(C(=O)NCCc4ccccc4)c(=N)n(Cc4ccco4)c3nc12	HCMV antiviral inconclusive, Pf growth 48h 1.5µM, Pf growth 96h inconclusive, HCV inhibitor inconclusive
Cn1c(=O)[nH]c(=O)c2c1nc(N1CCCCC1)n2C/C=N/Nc1ccc(C(=O)O)cc1	HCMV antiviral inconclusive, Pf growth 48h inconclusive, CHX counter 62
Cc1ccc(N(C(=O)C2COc3ccccc3O2)C(C(=O)NC2CCCCC2)c2cn(C)nc2C)cc1 (stereo not drawn)	Pf growth 48h inconclusive, Pf growth 96h inconclusive (no result: HCMV antiviral)
Cc1nc2cc(NC(=O)N3c4ccccc4CC3C)ccc2n1C (stereo not drawn)	Shiga toxin inh 33.0, CHX counter 18.9 (no result: Pf growth 96h)
CCCOc1ccccc1C1NC(=O)NC(C)=C1C(=O)OCCOC(C)C (stereo not drawn)	Pf growth 48h inconclusive, Pf growth 96h 12µM
CCOC(=O)C1=C(COc2ccccc2)NC(=O)NC1c1cccc([N+](=O)[O-])c1 (stereo not drawn)	Pf growth 96h inconclusive, HCV inhibitor inconclusive
Cc1ccc(NC(=O)Cn2nc(C(=O)Nc3ccc(C)cc3)ccc2=O)cc1	Pf growth 96h 13.1µM
O=C1C(Cl)=C(Nc2ccccc2O)C(=O)N1c1ccccc1	Shiga toxin inh 67, Pf growth 48h inconclusive, CHX counter 45
O=C(NNC(=S)Nc1ccc(OC(F)F)cc1)c1cc2c(s1)CCCC2	CHX counter 14
CCOc1nc2cnccc2n(CC(=O)Nc2ccccc2C(=O)OC)c1=O	Pf growth 96h inconclusive
Cc1ccc(NC(=O)N2CCC(NC(=O)c3cccc(F)c3)CC2)cc1	none
Cc1cc(Cl)ccc1OCC(=O)Nc1cccnc1	Shiga toxin inh 60.6, HCV inhibitor inconclusive, CHX counter 37.7
O=C(c1ccc2c(c1)N(Cc1ccccc1F)C(=O)c1ccccc1S2(=O)=O)N1CCC(Cc2ccccc2)CC1	none (no result: Shiga toxin inh, Pf growth 48h, Pf growth 96h, HCV inhibitor, CHX counter)
O=C(Nc1ccc2nc(-c3cccnc3)[nH]c2c1)C12CC3CC(CC(C3)C1)C2	Pf growth 48h 12µM, HCV inhibitor inconclusive
COc1cccc(-n2c(/C=C/c3ccc(O)c(O)c3)nc3ccccc3c2=O)c1	Pf growth 48h inconclusive, Pf growth 96h 9.3µM
COc1ccc(-c2cc(-n3c(C(F)(F)F)nc4ccccc43)n(CCC#N)n2)cc1	Pf growth 48h 13µM (no result: Pf growth 96h)
COc1ccc(N(C(=O)c2snc(C(N)=O)c2N)C(C(=O)NC2CCCC2)c2ccc(OC)c(OC)c2)cc1 (stereo not drawn)	Pf growth 48h inconclusive
CC(=O)N1CCc2cc(N=NC3=C(O)CC(C)(C)CC3=O)ccc21	Shiga toxin inh 46, Pf growth 48h inconclusive, CHX counter 27
COc1ccccc1NC(=O)N1CCCC(CNC(=O)c2ccccc2Cl)C1 (stereo not drawn)	none
C/C(=N\NC(=O)c1ccc(Cn2cc(Br)cn2)o1)c1ccc(NC(=O)c2ccoc2C)cc1	Shiga toxin inh 65, Pf growth 48h inconclusive, Pf growth 96h inconclusive, HCV inhibitor 7.1µM, CHX counter 39
O=C(Cc1c(Cl)cccc1Cl)Nc1ccncc1Cl	Pf growth 96h inconclusive, HCV inhibitor inconclusive (no result: HCMV antiviral)
Cc1ccc(S(=O)(=O)N2CCC(C(=O)OCC(=O)N(C)C3CCS(=O)(=O)C3)CC2)cc1C (stereo not drawn)	none (no result: Shiga toxin inh, CHX counter)
Oc1c(Cl)cc(Cl)cc1CNc1ccc(Br)cn1	Shiga toxin inh 73, CHX counter 32 (no result: Pf growth 48h)
CN(CCc1ccccn1)C(=O)CCC1CCCN(C(=O)CN2CCCCCC2)C1 (stereo not drawn)	none
COc1ccccc1NC(=O)Nc1ccccc1C(=O)NCCCN1CCOCC1	none
CCn1c(C)csc1=NC(=O)c1ccccc1O	Shiga toxin inh 107.4, Pf growth 96h 1.65µM, CHX counter 55.9
O=C(CSc1nccc(=O)[nH]1)NC1CCCC1	none
COc1ccc(N2CCN(C(=O)CCCC3=NS(=O)(=O)c4ccccc4N3)CC2)cc1	Pf growth 48h inconclusive, Pf growth 96h inconclusive
Cc1ccc(NC(=O)c2nnn(CC(=O)Nc3ccc4c(c3)OCO4)c2N)cc1C	CHX counter 20.7
CC(/C=N/NC(=O)c1ccc(Cn2cc([N+](=O)[O-])cn2)o1)=C\c1ccccc1	Shiga toxin inh 72, Pf growth 96h inconclusive, CHX counter 26
C[C@@H]1CN(C(=O)c2nc3ccc(Cl)cn3c2CNCC[C@@H]2C[C@@H]3C=C[C@H]2C3)C[C@H](C)O1	HCMV antiviral inconclusive, Pf growth 48h 8.3µM, Pf growth 96h inconclusive, HCV inhibitor inconclusive
CCSC(=O)N=Nc1ccc(O)cc1	none (no result: Shiga toxin inh, Pf growth 48h, Pf growth 96h, CHX counter)
C=CCC[C@H](Cc1ccc(F)cc1)C(=O)OC[C@H](C)NC(=O)[C@H](CC=C)CC(=O)NCCO	HCMV antiviral -69.3 (no result: Shiga toxin inh, Pf growth 48h, Pf growth 96h, CHX counter)
CCN(CC)S(=O)(=O)c1cccc(N=NC2=C(O)CCCC2=O)c1	Pf growth 48h inconclusive, Pf growth 96h inconclusive
N=C1/C(=C/c2cccs2)C(=O)N=C2SN=C(SCc3ccccc3)N12	Shiga toxin inh 37, Pf growth 96h inconclusive, CHX counter 26
O=c1oc2ccc(Br)cc2cc1-c1nc2ccccc2o1	none
COC(=O)C1C2OC(C(Br)C2Br)C1C(=O)OC (stereo not drawn)	none (no result: Shiga toxin inh, Pf growth 48h, Pf growth 96h, HCV inhibitor, CHX counter)
COC(=O)c1c(C)[nH]c(C(=O)C(Cc2ccccc2)N(C)C)c1C (stereo not drawn)	Shiga toxin inh 96, CHX counter 26 (no result: Pf growth 96h)
NC(=O)c1c(NC(=O)c2ccccc2)sc2c1CCN(Cc1ccccc1)C2	HCMV antiviral inconclusive, CHX counter 13
Cc1ccc(OCc2cc(=O)n3cc(C)sc3n2)c(NC(=O)c2ccco2)c1	none (no result: Shiga toxin inh, Pf growth 48h, Pf growth 96h, HCV inhibitor, CHX counter)
CC(=O)NS(=O)(=O)c1ccc(N=c2ssc3c2-c2cc(C)c(C)cc2NC3(C)C)cc1	Pf growth 96h inconclusive, HCV inhibitor inconclusive
COC(=O)C1=C(c2cccc3c2S(=O)(=O)c2ccccc2-3)C[C@@H]2CC[C@H]1N2C(=O)N1CCc2cc(OC)c(OC)cc2C1	Pf growth 48h 3.7µM, Pf growth 96h inconclusive, HCV inhibitor 10µM (no result: Shiga toxin inh, CHX counter)
COc1ccc(Cl)cc1N1CC(C(=O)Nc2nccs2)CC1=O (stereo not drawn)	HCMV antiviral -67.4, Pf growth 96h inconclusive, HCV inhibitor inconclusive
COc1cnn(-c2cccc(Cl)c2)c(=O)c1Cl	none (no result: Shiga toxin inh, Pf growth 48h, Pf growth 96h, CHX counter)
COc1ccc2nc(NC(=O)c3cccs3)sc2c1	Shiga toxin inh 77.4, CHX counter 43.8
O=C(C[C@H]1C[C@H](C(=O)N2CCCCC2)[C@@]2(CCc3ccccc3)c3[nH]c4cc(-c5ccco5)ccc4c3CCN2C1=O)NCc1cccc(C(F)(F)F)c1	none (no result: Shiga toxin inh, Pf growth 48h, Pf growth 96h, CHX counter)
COc1ccc(CCNC(=O)CCCc2ccccc2)cc1OC	none (no result: Pf growth 48h)

Assay outcomes as filed in PubChem.
